# Screens as filed in PubChem BioAssay.
# CHO-K1 Ca antag: counter-screen for M1 antagonists: effect in parental CHO-K1 cells. AID 602250. inhibition, % at 3 µM. 360,000 tested, 0.6% active. ATP-induced calcium, Fluo-8 fluorescence;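 active = inhibition above a per-plate cutoff, the plate's mean sample inhibition plus 3 SD, cut at about 24% in these data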;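 note: 0% = DMSO plus EC80 ATP and 100% = DMSO alone without ATP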
# CHO-K1 Ca ag: counter-screen for M1 agonists: effect in parental CHO-K1 cells | 360,000 tested, 0.48% active | Fluo-8 calcium fluorescence; scaled to maximal ATP response, vehicle zero | activation, % at 3 µM; in the data active = activation above about 15%;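 note: untransfected CHO-K1 host cells lacking M1 receptor as counterscreen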
# CHO-K1 Ca PAM: nonselective calcium activators in parental CHO-K1 cells, primary screen, counter-screen for M1 PAM project, cell-based, Fluo-8 calcium fluorescence, full deck, 1536-well | activation, % at 3 µM | ATP EC20; 0% at ATP EC20, 100% at ATP max | AID 602247, 2012 | 360,000 tested, 0.02% active;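 active = activation above the run cutoff, the mean activation of all test compounds plus 3 SD, cut at about 40% in these data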;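 note: peak over basal fluorescence ratio in a 140 s read after ATP addition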
# M4 ag: human M4 muscarinic receptor agonists, primary screen, CHO-K1 cells, Fluo-8 calcium fluorescence; CHO-K1 hM4/Gqi5; vehicle 0%, full acetylcholine response 100%; activation, % at 3 µM; 360,000 tested, 0.14% active; AID 624127, 2012;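 active = activation above the run mean over all test wells plus 3 SD, cut at about 32% in these data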;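 note: peak over basal fluorescence ratio per well then scaled between controls; 0% = DMSO wells and 100% = acetylcholine at EC100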
# Target sequence (P08173 whole entry, looked up): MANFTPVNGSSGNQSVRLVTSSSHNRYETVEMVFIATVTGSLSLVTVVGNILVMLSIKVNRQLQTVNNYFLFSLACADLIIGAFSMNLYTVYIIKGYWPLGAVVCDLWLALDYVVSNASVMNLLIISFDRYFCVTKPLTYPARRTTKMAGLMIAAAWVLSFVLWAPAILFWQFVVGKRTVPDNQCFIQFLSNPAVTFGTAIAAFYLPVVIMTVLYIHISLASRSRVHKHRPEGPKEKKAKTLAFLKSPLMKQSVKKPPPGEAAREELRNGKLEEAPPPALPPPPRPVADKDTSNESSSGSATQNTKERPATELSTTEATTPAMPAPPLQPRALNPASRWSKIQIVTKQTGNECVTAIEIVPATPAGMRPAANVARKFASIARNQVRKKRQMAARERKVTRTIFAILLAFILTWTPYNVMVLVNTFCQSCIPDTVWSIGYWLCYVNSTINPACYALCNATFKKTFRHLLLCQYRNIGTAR
# M4 antag: human M4 muscarinic receptor antagonists, primary screen, CHO cells, Fluo-8 calcium fluorescence. CHO-hM4 cells, ACh EC80. inhibition, % at 3 µM. 360,000 tested, 0.73% active. AID 624125, 2012;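 active = inhibition above its plate's cutoff, the mean inhibition of sample wells plus 3 SD, cut at about 27% in these data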;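 note: 0% = acetylcholine EC80 with DMSO and 100% = DMSO without agonist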
# M4 PAM: human M4 muscarinic receptor positive allosteric modulators, primary screen, CHO-K1 cells, Fluo-8 calcium fluorescence | Muscarinic acetylcholine receptor M4 (Homo sapiens), P08173 | CHO-K1 hM4/Gqi5, ACh EC20; 0% = ACh EC20, 100% = maximal ACh | activation, % at 3 µM | 360,000 tested, 0.4% active;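 active = activation above its plate's cutoff, the mean activation of sample wells plus 3 SD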
# An asterisk follows results filed as active; . = no result given. An excerpt weighted towards active compounds, which were near 2% of everything screened.
SMILES,CHO-K1 Ca antag,CHO-K1 Ca ag,CHO-K1 Ca PAM,M4 ag,M4 antag,M4 PAM
COCCCN1C(=O)C(CC(=O)NC2CCCC2)CC(C(=O)N2CCOCC2)=C1C (stereo not drawn),2,0,13,0,1,5
COc1cccc(CNC(=O)CCCNS(=O)(=O)c2cccs2)c1,42*,2,-1,2,-1,14
CCCC(=O)Nc1ccc(NC(=O)c2ccccc2Cl)nc1,24*,0,-7,1,1,-2
CC(C)[C@H](NC(=O)c1ccccc1F)C(=O)NCc1ccc(S(N)(=O)=O)cc1,-14,0,8,4,-26,15*
Cc1ccccc1C(=O)NC(NC(=S)Nc1ccc(S(N)(=O)=O)cc1)C(Cl)(Cl)Cl (stereo not drawn),8,0,1,2,4,24*
C[C@@H]1CN([C@@H](C)CO)C(=O)CCCn2cc(nn2)CO[C@H]1CN(C)S(=O)(=O)c1cccs1,8,0,-11,1,2,3
CN(Cc1nc(Cc2ccccc2F)no1)CC1(N2CCOCC2)CCCCC1,-14,2,9,4,-10,1
CCCC1C(=O)Nc2ccccc2N1C(=O)c1cccc(C)c1 (stereo not drawn),2,2,8,2,45*,-18
COc1cccc(OCC(O)CN2CCC(CN3C(=O)c4cccc5cccc(c45)C3=O)CC2)c1 (stereo not drawn),0,1,5,5,1,-17
O=C(NCc1ccco1)c1ccccc1NS(=O)(=O)c1ccc(Br)s1,24*,8,0,12,4,2
C=CCn1c(SCC(N)=O)nnc1-c1cnccn1,5,-1,0,1,-9,2
COc1cccc(NC(=O)N(C)C[C@H]2Oc3cc(Br)ccc3S(=O)(=O)N([C@H](C)CO)C[C@H]2C)c1,28*,0,-7,3,4,1
CC1=C(C#N)C(C(F)(F)F)(C(F)(F)F)N=C(c2ccco2)N1,-1,16*,13,23,15,-9
CC1CCN(c2nc3ccccc3n2CC(=O)c2ccccc2)CC1,1,0,3,1,58*,-26
CCN1C(=O)[C@@H]2Cc3c([nH]c4ccccc34)C(c3ccc(OC)cc3)N2C1=S (stereo partly drawn),-5,6,9,18,34*,-17
N#C/C(C(=O)NCc1ccccc1)=C1/N=C(NC(=O)c2ccco2)c2ccccc21,-4,17*,18,2,-3,-4
CCN(CC)C(=O)CSc1nc2[nH]ncc2c(=O)[nH]1,0,0,10,2,-2,12
CCc1ccc(CN/C=C/C(=O)c2ccc(Br)cc2)cc1,-12,1,-1,0,-8,7
CCOC(=O)N1CCN(C(=O)CNC(=O)Cn2cnc3ccccc3c2=O)CC1,-8,1,19,0,14,21*
COCc1cc(=O)[nH]c2c1c(-c1ccccc1)nn2C,-9,1,7,0,4,2
COC(=O)[C@]12CCCCC=C1N(Cc1ccc3c(c1)OCO3)C(=O)[C@H](CC(=O)NCc1ccc(C)o1)C2,.,.,.,10,-14,10
Cc1ccc(CNC(=S)Nc2ccc(C)c([N+](=O)[O-])c2)cc1,29*,10,-13,18,3,-20
Cc1ccc(S(=O)(=O)N2CCCC(C(=O)NCc3ccc4c(c3)OCO4)C2)cc1 (stereo not drawn),-16,1,-12,0,4,-5
CC(C)Oc1cccc(C(=O)NC(=S)Nc2ccc(N3CCN(C)CC3)cc2)c1,-7,4,19,7,39*,-54
O=S(=O)(c1cccc(Br)c1)N1CCN(c2ncnc3scc(-c4ccccc4)c23)CC1,-7,0,4,-1,6,-2
SMILES,CHO-K1 Ca antag,CHO-K1 Ca ag,CHO-K1 Ca PAM,M4 ag,M4 antag,M4 PAM
C#CCNC(=O)C1=C[C@H](c2csc3ccccc23)[C@@H](CCCO)[C@H](OCC)O1,-3,0,16,1,6,1
O=C(NC(=S)Nc1ccc(S(=O)(=O)Nc2nccs2)cc1)c1ccc(Br)o1,-3,2,1,6,-10,-1
Cc1ccc(S(=O)(=O)Nc2ccc(O)c3ccccc23)c(C)c1,27*,1,-28,2,3,1
Cc1cc(C)c2sc(NNC(=O)C3COc4ccccc4O3)nc2c1 (stereo not drawn),-14,0,22,0,-18,16*
Cn1c(Cc2ccccc2)nnc1SCc1nc2ccccc2c(=O)[nH]1,12,0,-13,2,-9,5
CCOc1ccc(NC(=O)CCN2CCN(S(=O)(=O)c3ccc(OC)cc3)CC2)cc1,-18,1,-13,5,-1,3
Cn1cc(CN2CCC(C(=O)NC(c3ccc(-c4ccccc4)cc3)c3cnccn3)CC2)c2ccccc21 (stereo not drawn),-15,7,20,29,28*,-10
O=C(NCc1ccco1)/C(=C/c1ccc(C(F)(F)F)cc1)c1nc2ccccc2[nH]1,-3,1,20,5,-9,4
O=S(=O)(/C(=C\c1ccc(C(F)(F)F)cc1)c1nc2ccccc2[nH]1)c1ccccc1,-4,1,23,3,44*,-7
O=[N+]([O-])c1cc2cccnc2c2ncccc12,-12,1,16,1,-9,12*
CCN1C(=O)[C@H]2[C@@H](c3ccc(Cl)cc3)N3C(=O)CN(Cc4ccccc4)C(=O)[C@@]3(C)[C@H]2C1=O,-4,0,-11,2,1,1
Cn1nccc1C(=O)Nc1cccc(S(=O)(=O)N2CCOCC2)c1,2,1,-13,1,8,22*
COc1ccc(N2C(=O)CSC23C(=O)N2CCCc4cccc3c42)cc1 (stereo not drawn),-7,1,9,1,75*,-28
COc1ccc(C)cc1NS(=O)(=O)c1ccc2c(c1)NC(=O)C(C)S2 (stereo not drawn),-1,10,0,14,-4,-4
O=C(c1sc2ccccc2c1Cl)N1CCN(CCc2ccccn2)CC1,-1,1,2,5,-2,8
CC(NC(=O)c1ccc(Cl)cc1Cl)C(c1ccccc1)N1CCOCC1 (stereo not drawn),9,1,16,0,-1,2
COc1ccc2c(c1)C=C(CN1CCN(C3CCCC3)C(CCO)C1)CO2 (stereo not drawn),-19,0,15,1,73*,-20
